# Several values for one entry are separate records, joined by “and”; a condition that tells them apart may be missing. Equal values may be shown once. Among all 5,500 compounds or so, about 2,000 (36%) were called active. Not shown: some 18% with an inconclusive outcome. Rule as the data show it: active = normalized growth mostly below about 0.91 (no sharp cut-off); inconclusive = no clear call, values can overlap the other calls; inactive = mostly above about 0.92. Some of the results follow.
# Assay: chemical genetic growth profiling, strain panel (AID 1159580);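 also: tested at 20 µM; growth read once vehicle control cultures reached saturation at 30 °C; 1 = growth at the plate median or of vehicle wells; lower values mean less growth of the strain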
# Conditions: S. cerevisiae deletion strains, growth OD
smiles,measurement,setting,value
CCOc1cccc(C(=O)c2ccc(O)c(O)c2O)c1,normalized growth,"locus YAL021C, strain ccr4, stronger effect = lower value",0.601 (active)
same,normalized growth,"locus YAL026C, strain drs2, stronger effect = lower value",0.813 (active)
same,normalized growth,"locus YAL030W, strain snc1, stronger effect = lower value",0.928 (active)
same,normalized growth,"locus YBL061C, strain skt5, stronger effect = lower value",0.888 (active)
same,normalized growth,"locus YBR009C, strain hhf1, stronger effect = lower value",0.879 (active)
same,normalized growth,"locus YBR021W, strain FUR4, stronger effect = lower value",0.898 (inactive)
same,normalized growth,"locus YBR023C, strain chs3, stronger effect = lower value",0.806 (active)
same,normalized growth,"locus YBR171W, strain sec66, stronger effect = lower value",0.918 (inactive)
same,normalized growth,"locus YBR229C, strain ROT2, stronger effect = lower value",0.938 (inactive)
same,normalized growth,"locus YBR231C, strain swc5, stronger effect = lower value",0.783 (active)
same,normalized growth,"locus YBR279W, strain paf1, stronger effect = lower value",0.933 (inactive)
same,normalized growth,"locus YCL011C, strain gbp2, stronger effect = lower value",0.941 (inactive)
same,normalized growth,"locus YCL016C, strain dcc1, stronger effect = lower value",0.963 (inactive)
same,normalized growth,"locus YCL029C, strain bik1, stronger effect = lower value",0.776 (active)
same,normalized growth,"locus YCL061C, strain MRC1, stronger effect = lower value",0.933 (inactive)
same,normalized growth,"locus YCL069W, strain vba3, stronger effect = lower value",0.975 (inactive)
same,normalized growth,"locus YCR088W, strain abp1, stronger effect = lower value",0.969 (inactive)
same,normalized growth,"locus YDL005C, strain med2, stronger effect = lower value",0.974 (inactive)
same,normalized growth,"locus YDL035C, strain GPR1, stronger effect = lower value",0.804 (active)
same,normalized growth,"locus YDL040C, strain nat1, stronger effect = lower value",0.963 (inactive)
same,normalized growth,"locus YDL074C, strain BRE1, stronger effect = lower value",0.67 (active)
same,normalized growth,"locus YDL101C, strain DUN1, stronger effect = lower value",0.752 (active)
same,normalized growth,"locus YDL185W, strain tfp1, stronger effect = lower value",0.586 (active)
same,normalized growth,"locus YDL192W, strain arf1, stronger effect = lower value",0.815 (active)
same,normalized growth,"locus YDR001C, strain nth1, stronger effect = lower value",0.955 (inactive)
same,normalized growth,"locus YDR069C, strain doa4, stronger effect = lower value",0.566 (active)
same,normalized growth,"locus YDR101C, strain arx1, stronger effect = lower value",0.889 (active)
same,normalized growth,"locus YDR137W, strain rgp1, stronger effect = lower value",0.643 (active)
same,normalized growth,"locus YDR159W, strain sac3, stronger effect = lower value",0.84 (active)
same,normalized growth,"locus YDR162C, strain NBP2, stronger effect = lower value",0.672 (active)
same,normalized growth,"locus YDR195W, strain ref2",0.99 (inactive)
same,normalized growth,"locus YDR297W, strain sur2, stronger effect = lower value",0.916 (active)
same,normalized growth,"locus YDR318W, strain mcm21, stronger effect = lower value",0.877 (active)
same,normalized growth,"locus YDR334W, strain swr1, stronger effect = lower value",0.886 (active)
same,normalized growth,"locus YDR335W, strain msn5, stronger effect = lower value",0.84 (active)
same,normalized growth,"locus YDR388W, stronger effect = lower value",0.923 (active)
same,normalized growth,"locus YDR392W, strain spt3, stronger effect = lower value",0.807 (inactive)
same,normalized growth,"locus YDR502C, strain sam2, stronger effect = lower value",0.791 (active)
same,normalized growth,"locus YEL003W, strain gim4, stronger effect = lower value",0.839 (active)
same,normalized growth,"locus YEL037C, strain rad23, stronger effect = lower value",0.925 (inactive)
same,normalized growth,"locus YEL061C, strain CIN8 (second series), stronger effect = lower value",0.955 (inactive)
same,normalized growth,"locus YER015W, strain faa2, stronger effect = lower value",0.89 (active)
same,normalized growth,"locus YER016W, strain bim1, stronger effect = lower value",0.953 (inactive)
same,normalized growth,"locus YER110C, stronger effect = lower value",0.979 (inactive)
same,normalized growth,"locus YER111C, strain swi4, stronger effect = lower value",0.815 (active)
same,normalized growth,"locus YER155C, strain BEM2 (second series), stronger effect = lower value",0.847 (active)
same,normalized growth,"locus YER155C, strain BEM2, stronger effect = lower value",0.858 (active)
same,normalized growth,"locus YER167W, strain BCK2, stronger effect = lower value",0.909 (inactive)
same,normalized growth,"locus YFR010W, strain ubp6, stronger effect = lower value",0.84 (active)
same,normalized growth,"locus YGL078C, strain dbp3, stronger effect = lower value",0.956 (inactive)
same,normalized growth,"locus YGL086W, strain mad1, stronger effect = lower value",0.782 (active)
same,normalized growth,"locus YGL167C, strain pmr1, stronger effect = lower value",0.935 (inactive)
same,normalized growth,"locus YGL173C, strain kem1, stronger effect = lower value",0.766 (active)
same,normalized growth,"locus YGL227W, strain vid30, stronger effect = lower value",0.984 (inactive)
same,normalized growth,"locus YGL240W, strain doc1, stronger effect = lower value",0.978 (inactive)
same,normalized growth,"locus YGL248W, strain PDE1, stronger effect = lower value",0.792 (active)
same,normalized growth,"locus YGL253W, strain hxk2, stronger effect = lower value",0.901 (active)
same,normalized growth,"locus YGR135W, strain pre9, stronger effect = lower value",0.777 (active)
same,normalized growth,"locus YGR252W, strain gcn5, stronger effect = lower value",0.77 (inactive)
same,normalized growth,"locus YHR013C, strain ard1, stronger effect = lower value",0.81 (active)
same,normalized growth,"locus YHR027C, strain rpn1, stronger effect = lower value",0.83 (active)
same,normalized growth,"locus YHR030C, strain SLT2, stronger effect = lower value",0.978 (inactive)
same,normalized growth,"locus YHR079C, strain IRE1 (second series), stronger effect = lower value",0.859 (active)
same,normalized growth,"locus YHR079C, strain IRE1, stronger effect = lower value",1.02 (inactive)
same,normalized growth,"locus YHR094C, strain hxt1, stronger effect = lower value",0.965 (inactive)
same,normalized growth,"locus YHR129C, strain ARP1, stronger effect = lower value",0.761 (active)
same,normalized growth,"locus YHR142W, strain chs7, stronger effect = lower value",0.776 (active)
same,normalized growth,"locus YHR200W, strain rpn10, stronger effect = lower value",0.859 (active)
same,normalized growth,"locus YIL066C, strain RNR3, stronger effect = lower value",0.8 (active)
same,normalized growth,"locus YIL073C, strain SPO22, stronger effect = lower value",0.654 (active)
same,normalized growth,"locus YIL125W, strain kgd1, stronger effect = lower value",0.951 (inactive)
same,normalized growth,"locus YIR030C, strain dcg1, stronger effect = lower value",0.958 (inactive)
same,normalized growth,"locus YJL092W, strain hpr5, stronger effect = lower value",0.97 (inactive)
same,normalized growth,"locus YJL095W, strain BCK1 (second series), stronger effect = lower value",0.867 (active)
same,normalized growth,"locus YJL095W, strain BCK1, stronger effect = lower value",0.603 (active) and 0.961 (inactive)
same,normalized growth,"locus YJL115W, strain asf1, stronger effect = lower value",0.971 (inactive)
same,normalized growth,"locus YJL129C, strain trk1, stronger effect = lower value",0.936 (inactive)
same,normalized growth,"locus YJL134W, strain LCB3, stronger effect = lower value",0.932 (inactive)
same,normalized growth,"locus YJL154C, strain vps35, stronger effect = lower value",0.959 (inactive)
same,normalized growth,"locus YJL164C, strain tpk1, stronger effect = lower value",0.811 (active)
same,normalized growth,"locus YJL166W, strain qcr8, stronger effect = lower value",0.872 (active)
same,normalized growth,"locus YJL168C, strain set2, stronger effect = lower value",0.964 (inactive)
same,normalized growth,"locus YJL187C, strain SWE1 (second series), stronger effect = lower value",0.42 (active)
same,normalized growth,"locus YJL187C, strain SWE1, stronger effect = lower value",0.895 (active)
same,normalized growth,"locus YJR066W, strain TOR1, stronger effect = lower value",0.981 (inactive)

# — PubChem BioAssay AID1159580 (chemical genetic matrix, 2015)
